Screening data (PubChem)
aSyn UTR act: Activators via SNCA 5'UTR binding, MLPCN; AID 1814, 2009; 300,000 tested, 7.1% active; activity score, % (tested at 7.5 µM), hits read low; alpha-synuclein 5'UTR reporter, activators screen; in the data active means activity score below about -60%
Hits are given with their value; 0 = inactive. The list is a sample of the results.

SMILES	aSyn UTR act
CC(=O)Nc1ccc2nc(-c3ccccn3)[nH]c2c1	-158
CN(C)S(=O)(=O)N1CCC(Oc2ccc(C(=O)NC3Cc4ccccc4C3)cc2)CC1	-65
O=C(c1ccc2c(c1)OCO2)N1CCc2ccccc2C1	-112.9
CCc1n[nH]c(=S)n1/N=C/c1c(C)nn(-c2ccccc2)c1Cl	0
COCn1c(-c2ccc(OC)cc2)nc2ccccc21	-192
O=C(CSc1nnc(-c2ccccn2)o1)Nc1ccccc1C(F)(F)F	-104
Cc1cccc(C(=O)N2CCc3cc(-c4csc(NC(=O)CN5CCCC5)n4)ccc32)c1	-74
Cc1ccc(C(=O)N/N=C\c2ccccc2[N+](=O)[O-])cn1	-111.1
Cc1ccnc(NC(=O)CCC2CCCCC2)c1	-193
Cc1cc(OCc2cccc(Cl)c2)c(C)cc1CN1CCOCC1	-65
CCn1c(=NC(=O)c2ccco2)sc2cccc(F)c21	-126
N#C/C(=C/c1ccc(O)c(O)c1)c1nc2ccccc2[nH]1	-148.0
COc1ccc2cc(C(=O)C3CCCN(C(=O)CCc4cnn(C)c4)C3)ccc2c1 (configuration not stated)	-82
C#CC[N+](C)(C)CCCCCCCCC	0
Cc1ccccc1Cn1cc(NC(=O)c2cc(-c3ccco3)on2)cn1	-76
Clc1cccc(N/N=C/c2ccc(N3CCOCC3)cc2)c1	-183.1
Nc1c(C(=O)Nc2ccc(Br)cc2)sc2nc(-c3ccco3)ccc12	-170.8
O=C(CCc1ccccc1)Nc1cccnc1Cl	-64
COc1ccc(N=C2S/C(=C\c3ccc(Cl)c([N+](=O)[O-])c3)C(=O)N2CCN(C)C)cc1	0
COc1ccc(C(=O)Nc2ccc(N3CCN(C)CC3)cc2)cc1OC	-82
CC(=O)c1ccc(NC(=S)NC(=O)/C=C/c2ccccc2)cc1	-104
Cc1ccc(CSc2nnc(SCC(=O)N/N=C/C=C/c3ccccc3[N+](=O)[O-])s2)cc1	0
COc1ccccc1Oc1nnnn1-c1ccc(C(N)=O)cc1	-71
C(=C\c1nc(-c2ccccc2)no1)/c1ccccc1	-154.1
Cc1ccc(N=Cc2nc(-c3ccco3)oc2O)cc1	-69
SMILES	aSyn UTR act
CC1CCC/C(=N\NC(=O)Nc2ccccc2)C1 (configuration not stated)	-142
CC(=O)N(c1ccccc1)c1nnc(-c2cnc(C)cn2)s1	-83
Cc1ccc(CNC(=O)Nc2ccc(Cl)cc2)cc1	-99
Cc1c(O)ccc(/C(Cc2ccc3ccccc3n2)=N\O)c1O	-76
Cc1cnc(NC(=O)COc2ccccc2)s1	-142
O=C(COC(=O)/C=C/c1ccccc1[N+](=O)[O-])Nc1ccc(OCc2ccccc2)cc1	-121.9
CCOC(=O)C1=C(COc2ccc(C)cc2)NC(=O)NC1c1cc(C)ccc1C (configuration not stated)	-86
OCCN(CC#CCn1c2ccccc2c2ccccc21)CCO	0
N=c1ccn(CC(=O)c2ccc(-c3ccccc3)cc2)cc1	0
C/C(=N\O)c1ccc2c3c([nH]c2c1)CCCC3	-79.8
CC1(C)Cc2nc3sc4c(=O)n(CC(=O)NCc5ccco5)cnc4c3cc2CO1	-100
NC(=O)C1CC(=O)N(c2ccc(OCc3ccc(F)cc3)cc2)C1 (configuration not stated)	-113
COc1ccc(N=CC2=C(O)c3ccccc3C2=O)c(OC)c1	0
O=[N+]([O-])/C(C(Cl)=C(Cl)Cl)=C(\Sc1ccccc1)N1CCCCC1	-116
CCc1nnc(NC(=O)c2nc(S(=O)(=O)Cc3cccc(C)c3)ncc2Cl)s1	-114
O=C(Nc1ccnc(-c2cccnc2)n1)c1ccc(Cl)cc1	-117
COc1ccccc1Nc1nc(NCC(C)C)nc(N)c1[N+](=O)[O-]	0
Cc1ccc(NC(=O)Nc2cccnc2)cc1Cl	-111
N/C(=N\OC(=O)c1ccc(Cl)cc1[N+](=O)[O-])c1ccccn1	-165
C/C(=N\NC(=O)c1cccs1)c1cccnc1	-83
Nc1ccc2nc(SCC(=O)Nc3ccc(N4CCOCC4)c(Cl)c3)sc2c1	-174
O=C(c1cc(-c2ccc(F)cc2)on1)N1CCCc2ccccc21	-62
Cc1cc(O)c(NC(=O)c2ccc(Br)o2)cc1C	-178
Cc1ccc(C2=NN(C(=S)Nc3ccccc3)C(c3ccco3)C2)cc1 (configuration not stated)	-178
CCn1cnc2sc(C(=O)Oc3ccc(Br)cc3)c(C)c2c1=O	-77
SMILES	aSyn UTR act
CCC(=O)Nc1nc2ccccc2n1Cc1ccccc1Cl	0
O=C(Nc1nc2cc3c(cc2s1)OCCO3)c1ccc([N+](=O)[O-])o1	-301
Cc1ccc2c(c1)C(c1ccncc1)=NNC(c1ccccc1)=N2	-127
CCC(C)C(=O)Nc1nc2ccc(OC)cc2s1 (configuration not stated)	-167
Cc1ccc(Cl)c(OCC(=O)Nc2cccnc2)c1	-116
CSc1nc(O)c(/C=C2\C=Nc3ccccc32)[nH]1	-221
O=[N+]([O-])c1ccc(F)cc1OCc1nc(-c2cccs2)no1	-177
Cc1ccc(NC(=O)CNCc2ccccc2)c(Br)c1	-68
Cc1ccc(NC(=O)CC(=O)c2ccccc2)cc1C	-117
O=C(CSc1nc2ccccc2s1)Nc1ccc2c(c1)oc1ccccc12	-80.2
O=C(NCc1ccc(Cl)cc1Cl)Nc1ccccc1	-91
C=CCNC(=O)c1ccc(-c2cccc([N+](=O)[O-])c2)o1	-115
C(=C\c1ccccc1)/C=N/Nc1nc2ccccc2s1	-191
